± gives the standard deviation.
What was measured:
[1] = test system: MILI (PIWIL2) piRISC loaded with piRNA #1 (26 nt); test: pre-steady-state target cleavage rate (min^-1); guide: piRNA #1 5'p-UGAGGUAGUAGGUUGUAUAGUAUCCA; higher = faster piRNA-guided slicing of the target; details: auxiliary factor: 500 nM mouse GTSF1
Summary of the method: (§1)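 Cleave-'n-Seq: 1 nM active affinity-purified piRISC with one synthetic guide and 0.1 nM transcribed, DNA-blocked target RNA library were mixed, with or without 500 nM GTSF1 partner protein, in HEPES–potassium acetate buffer at 33 °C for 0–8 or 0–960 min. Uncleaved targets were sequenced and normalised to depth and to weakly complementary targets, three trials were pooled, and k3 was capped at 0.0001 min^-1. The pre-steady-state cleavage rate was fitted […].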

[2] = test system: EfPiwi piRISC loaded with piRNA #1 (26 nt); test: pre-steady-state target cleavage rate (min^-1); auxiliary factor: 500 nM Ephydatia muelleri Gtsf1; guide: piRNA #1 5'p-UGAGGUAGUAGGUUGUAUAGUAUCCA; MIWI and MILI are mouse PIWI proteins and EfPiwi is from a freshwater sponge; tags in brackets are library labels; higher = faster piRNA-guided slicing of the target
Summary of the method: as §1

| Sequence | pre-steady-state target cleavage rate [1] | pre-steady-state target cleavage rate [2] |
| --- | --- | --- |
| GGAGACCAUACUAUACAACCUACUACUCUCA | 0.331 ± 0.028 | 0.00773 ± 0.0036 |
| GGAGACCAUACUAUUCAACCUACUACGUCA | 0.0881 ± 0.013 | 0.00376 ± 0.0034 |
| GGAGAGGAUACUAUACAACCGACUACCUCA | 0.00439 ± 0.0027 | 0.00504 ± 0.002 |
| GGAGACGAUACUAUACAACCUACUGCCUCA | 0.11 ± 0.015 | 0.00691 ± 0.0024 |
| GGAGACCAUACUAUACAACCUACUAACCUCA | 0.226 ± 0.019 | 0.00357 ± 0.0025 |
| GGAGACCUAUCUUAUACAACCUACUACCUCA | 0.145 ± 0.031 | 0.0118 ± 0.0052 |
| GGAGACGAUACAAUACAACCUACUACCUCA | 0.158 ± 0.012 | 0.0117 ± 0.0044 |
| GGAGAGGAUACUAUACAACCAUACUACCUCA | 0.00709 ± 0.0019 | 0.00323 ± 0.0026 |
| GGAGAGGAUAGUAUACAACCUACUAGCUCA | 0.00705 ± 0.0035 | 0.00348 ± 0.0023 |
| GGAGAGGAAACUAUACAACCUACUACCACA | 0.155 ± 0.03 | 0.00262 ± 0.0018 |
| GGAGAGGAUACUAUACAACCUACUACCGCA | 0.0764 ± 0.015 | 0.00593 ± 0.0021 |
| GGAGAGGAUACUAUAUAACCUACUACCUCA | 0.167 ± 0.01 | 0.109 ± 0.041 |
| GGAGAGGAUACUAUACAACUACUACCUCA | 0.0329 ± 0.0041 | 0.00869 ± 0.0042 |
| GGAGAGGAUACUAUACAAACUACUACCUCA | 0.134 ± 0.013 | 0.00673 ± 0.0029 |
| GGAGUGGAUACUAUACAACCUACUCCCUCA | 0.0191 ± 0.0045 | 0.00426 ± 0.0017 |
| GGAGUGGAUACUAUACAACCUACUACCCCA | 0.0956 ± 0.016 | 0.00727 ± 0.0025 |
| GGAGACCAUACUAUACAACCUAUUACCUCA | 0.234 ± 0.019 | 0.0186 ± 0.0067 |
| GGAGAGGAUACUAUACAACCUACUACCUCU [g2:g25:cont:t1U] | 0.238 ± 0.025 | 1.56 ± 0.47 |
| GGAGACCUAACUAUACAACCUACUACCUAA | 0.0853 ± 0.015 | 0.0641 ± 0.025 |
| GGAGACGAUACUAUACAACCAUACUACCUCA | 0.00651 ± 0.0034 | 0.00938 ± 0.0047 |
| GGAGACCUUACUAUACAACCUACUGCCUCA | 0.0872 ± 0.011 | 0.00661 ± 0.0029 |
| GGAGACGAUACUAUACAACCUACUUCCUCA | 0.0885 ± 0.024 | 0.00431 ± 0.0018 |
| GGAGUGGAUACUAAACAACCAACUACCUCA | 0.007 ± 0.0021 | 0.0031 ± 0.0017 |
| GGAGACCUAUCUAUACAACCUACUACCUGA | 0.074 ± 0.011 | 0.00569 ± 0.0033 |
| GGAGACCUAACUAUACAACCUACUACGUCA | 0.0415 ± 0.014 | 0.00274 ± 0.0023 |
| GGAGACCAUACUAUGCAACCUACUACCUCA | 0.174 ± 0.019 | 0.0164 ± 0.0068 |
| GGAGAGGAUGACUAUACAACCUACUACCUCA | 0.0775 ± 0.015 | 0.01 ± 0.006 |

| Sequence | pre-steady-state target cleavage rate [1] | pre-steady-state target cleavage rate [2] |
| --- | --- | --- |
| GGAGUGGAUACUAUCAACCUACUACCUCA | 0.186 ± 0.0098 | 0.0872 ± 0.035 |
| GGAGUGGAUACUAUACAUCCUACUACCUGA | 0.0983 ± 0.018 | 0.00497 ± 0.0018 |
| GGAGUGCUAACUAUACAACCUACUACCUCA | 0.128 ± 0.015 | 0.0117 ± 0.0053 |
| GGAGUGGAUACUAUCACAACCUACUACCUCA | 0.199 ± 0.013 | 0.0265 ± 0.011 |
| GGAGACCUAACUAUACCACCUACUACCUCA | 0.0944 ± 0.018 | 0.0066 ± 0.0031 |
| GGAGACGAUACUAUACACCCUACUACCUCA | 0.081 ± 0.0091 | 0.011 ± 0.0045 |
| GGAGAGGAUACUAUACAACCUACACCUCA | 0.00718 ± 0.0031 | 0.00361 ± 0.002 |
| GGAGACCUUACUAUACAACCUACUACCUCG [g2:g22:cont:t1G] | 0.173 ± 0.015 | 0.062 ± 0.022 |
| GGAGACCUUACUAUGCAACCUACUACCUCA | 0.158 ± 0.011 | 0.0061 ± 0.0032 |
| GGAGACCUUACUAUACAACUUACUACCUCA | 0.0242 ± 0.0054 | 0.00902 ± 0.0051 |
| GGAGACCUAACUAUACAACCUACUUCCUCA | 0.0606 ± 0.02 | 0.00336 ± 0.0029 |
| GGAGAGGAUAUAUACAACCUACUACCUCA | 0.165 ± 0.014 | 0.00764 ± 0.0042 |
| GGAGACGAAACUAUACAACCUACUACCUGA | 0.149 ± 0.039 | 0.00491 ± 0.0026 |
| GGAGUGGAUACUAUACAUCCUACUUCCUCA | 0.0127 ± 0.0032 | 0.00326 ± 0.0017 |
| GGAGACCUUACUAUACAACCUACUACCUACA | 0.109 ± 0.017 | 0.00473 ± 0.0031 |
| GGAGUGGAUACUAUACAAGCUACUUCCUCA | 0.0765 ± 0.0095 | 0.00402 ± 0.0022 |
| GGAGACCUAACUAUACAACCUACUACGACA | 0.118 ± 0.037 | 0.00325 ± 0.0029 |
| GGAGUGGAAACUUUACAACCUACUACCUCA | 0.179 ± 0.02 | 0.00583 ± 0.0037 |
| GGAGACCAUUCUAUACAACCUACUACCACA | 0.159 ± 0.018 | 0.00335 ± 0.0031 |
| GGAGUGGAUUCUAUACAACCUUCUACCUCA | 0.00777 ± 0.0028 | 0.00415 ± 0.0028 |
| GGAGAGGAUACUAUACACCUACUACCUCA | 0.0354 ± 0.0068 | 0.0984 ± 0.042 |
| GGAGACCUUACUAAUACAACCUACUACCUCA | 0.0928 ± 0.01 | 0.074 ± 0.027 |
| GGAGACCAUACUAUACAACCUACUGACCUCA | 0.0765 ± 0.017 | 0.0102 ± 0.0061 |
| GGAGAGGAUACUAUACAAGCUACUAGCUCA | 0.0601 ± 0.013 | 0.00266 ± 0.0018 |
| GGAGACCAUACUAUACAACCUACUACCUUCA | 0.2 ± 0.018 | 0.0679 ± 0.02 |
| GGAGACGAUACUAUCCAACCUACUACCUCA | 0.175 ± 0.016 | 0.00717 ± 0.0028 |
| GGAGACCUUACGUAUACAACCUACUACCUCA | 0.0406 ± 0.0063 | 0.00861 ± 0.0055 |
